Test results as given in PubChem BioAssay (EPA / NIEHS).
Calls of active or inactive are those of the source. The calls were made as follows: active = hit-call score of the fitted dose curve at least 0.9, where 1 is the maximum; inactive = score below 0.9.

assay: APR_HepG2_MitoMass_1hr: Apredica 1-hour HepG2 Assay for Mitochondrial Mass (AID 2282674); settings: high-content imaging, actives raise or lower the signal
Protocol: APR_HepG2_1hr is a cell-based, multiplexed-readout assay that uses HepG2, a human liver cell line, with measurements taken at 1 hour after chemical dosing in a 384-well plate.APR_HepG2_MitoMass_1hr is one of 10 assay component(s) measured or calculated from the APR_HepG2_1hr assay. It is designed to make measurements of cell phenotype, a form of morphology reporter, as detected with fluorescence intensity signals by HCS Fluorescent Imaging technology.Data from the assay component APR_HepG2_MitoMass_1hr was analyzed into 1 assay endpoint. This assay endpoint, APR_HepG2_MitoMass_1hr, was analyzed with bidirectional fitting relative to DMSO as the negative control and baseline of activity. Using a type of morphology reporter, gain or loss-of-signal activity can be used to understand changes in the signaling. Furthermore, this assay endpoint can be referred to as a primary readout, because this assay has produced multiple assay endpoints where this one serves a signaling function. To generalize the intended target to other relatable targets, this assay endpoint is annotated to the cell morphology intended target family, where the subfamily is organelle conformation.
Cells were treated with dimethyl sulfoxide (DMSO) as a solvent control at a final concentration of 0.5% v/v or with compounds in DMSO with a resulting final DMSO concentration of 0.5% v/v. Compound treatment was done at concentrations of 0.39, 0.78, 1.56, 3.12, 6.24, 12.5, 25, 50, 100, and 200 uM in duplicate on each plate. Cells were treated with compounds for 1, 24, or 72 hr. Carbonyl […] m-chloro-phenylhydrazone (CCCP) and taxol were used as positive controls for mitochondrial function and cytoskeletal stability, respectively; DMSO served as the negative control for this experiment. Cells were fixed by the direct addition of 50 uL formaldehyde in Hank's Balanced Salt Solution (HBSS) to a final concentration of 3.7%. After incubation in the fixation medium for 30 min at room temperature (293-298 K), cells were rinsed twice with HBSS and treated with cell permeabilization buffer (16 uL of 0.5% Triton X-100) for 10 min at room temperature (293-298 K) before labeling. For mitochondrial membrane potential and mitochondrial measurements, pre-fixed cells were incubated with 50 uL of MitoTracker Red CMXRos (Invitrogen) at a concentration of 250 nM for 30 min before fixation. In the remaining cases, post-fixed cells were labeled by incubation with a multiplexed mixture of primary antibodies in HBSS for 60 min at room temperature (293-298 K) to detect immunoreactivity of c-Jun (1:500), phospho-histone H3 (1:100), phospho-histone H2A.x (1:200), p53 (1:400), alpha-tubulin (1:200) and Hoechst 33342 (2 ug/mL). Cells were labeled for multiplexed imaging on two separate plates: a) Hoechst 33342, MitoTracker Red, phospho-histone H3, and alpha-tubulin, and b) Hoechst 33342, phospho-histone H2A.x, and c-Jun. A final rinse with HBSS (50 uL) was performed before analysis. The primary and secondary antibodies for the proteins were phospho-histone H3 (rabbit anti-phospho-histone H3 and FITC-donkey anti-rabbit IgG), phospho-histone H2A.x (mouse anti-phospho-histone H2A.x and FITC-donkey anti-mouse IgG), c-Jun (rabbit anti-phospho-c-Jun and Cy3-donkey anti-rabbit IgG), p53 (sheep anti-p53 and Cy5-donkey anti-sheep IgG), alpha-tubulin (mouse anti-alpha-tubulin and Cy5-donkey anti-mouse IgG). These antibodies are available as the CellCiphr HepG2 assay kit (Millipore).Digital images of each well were captured using a Cellomics ArrayScan VTI (Thermo Scientific Cellomics) (0.8 NA objective, 0.63x optical coupler, and XF-93 filter set) at 20x magnification. The images were acquired using the autofocus feature of the ArrayScan instrument, which entails the following steps. First, the camera focuses on channel 1 (Hoechst 33342), where nuclei are identified. Second, a Z offset of 1 um is used for capturing mitochondria (MitoTracker Red). Third, a Z offset of -2 um is used for capturing the cytoskeleton (tubulin). […]

| Structure (SMILES) | outcome | AC50 |
| --- | --- | --- |
| CCOC1Oc2ccc(OS(C)(=O)=O)cc2C1(C)C (stereo not given) | inactive | – |
| CCc1ccc(C(=O)NN(C(=O)c2cc(C)cc(C)c2)C(C)(C)C)cc1 | inactive | – |
| COC(=O)c1ccccc1S(=O)(=O)NC(=O)N(C)c1nc(C)nc(OC)n1 | inactive | – |
| CC(C)N(C(=O)COc1nnc(C(F)(F)F)s1)c1ccc(F)cc1 | inactive | – |
| COC(=O)c1ccccc1CS(=O)(=O)NC(=O)Nc1nc(OC)cc(OC)n1 | inactive | – |
| O=S(=O)(O)C(F)(F)C(F)(F)C(F)(F)C(F)(F)C(F)(F)C(F)(F)C(F)(F)C(F)(F)F | inactive | – |
| CCCN(CCOc1c(Cl)cc(Cl)cc1Cl)C(=O)n1ccnc1 | inactive | – |
| CNC(=O)Oc1ccccc1OC(C)C | inactive | – |
| O=[N+]([O-])/N=C1\NCCN1Cc1ccc(Cl)nc1 | inactive | – |
| Cc1cc(C)nc(NC(=O)NS(=O)(=O)c2ccccc2C(=O)OC2COC2)n1 | inactive | – |
| O=C(O)COc1ccc(Cl)cc1Cl | inactive | – |
| Oc1cc(Cl)ccc1Oc1ccc(Cl)cc1Cl | – | 170 µM (active) |
| CC1(c2ccc(Oc3ccccc3)cc2)OC(=O)N(Nc2ccccc2)C1=O (stereo not given) | inactive | – |
| N#Cc1c(Cl)c(Cl)c(Cl)c(C#N)c1Cl | – | 5.34 µM (active) |
| COP(=S)(OC)Oc1ccc([N+](=O)[O-])cc1 | inactive | – |
| OCCOc1ccccc1 | inactive | – |
| CCCN(CCC)c1c([N+](=O)[O-])cc(C(F)(F)F)cc1[N+](=O)[O-] | inactive | – |
| CC(C)OC(=O)Nc1cccc(Cl)c1 | inactive | – |
| Cc1[nH]c(=O)n(C(C)(C)C)c(=O)c1Cl | inactive | – |
| CC[C@H](C)[C@H]1O[C@]2(C=C[C@@H]1C)C[C@@H]1C[C@@H](C/C=C(\C)[C@@H](O[C@H]3C[C@H](OC)[C@@H](O[C@H]4C[C@H](OC)[C@@H](O)[C@H](C)O4)[C@H](C)O3)[C@@H](C)/C=C/C=C3\CO[C@@H]4[C@H](O)C(C)=C[C@@H](C(=O)O1)[C@]34O)O2 (tested in a mixture with another compound) | – | 26.8 µM (active) |

| Structure (SMILES) | outcome | AC50 |
| --- | --- | --- |
| Oc1ccc(Cl)cc1Cc1ccccc1 | inactive | – |
| ClC1C(Cl)C(Cl)C(Cl)C(Cl)C1Cl (stereo not given) | inactive | – |
| CNC(=O)/C=C(\C)OP(=O)(OC)OC | inactive | – |
| C[C@H]1[C@H](c2ccc(Cl)cc2)SC(=O)N1C(=O)NC1CCCCC1 | inactive | – |
| CCC(C)Nc1c([N+](=O)[O-])cc(C(C)(C)C)cc1[N+](=O)[O-] (stereo not given) | inactive | – |
| [2H]C1([2H])[n+]2ccccc2-c2cccc[n+]2C1([2H])[2H] | inactive | – |
| CCOCN(C(=O)CCl)c1c(C)cccc1CC | inactive | – |
| Clc1ccccc1-c1nnc(-c2ccccc2Cl)nn1 | inactive | – |
| CCN(CC)C(=O)SCc1ccc(Cl)cc1 | inactive | – |
| O=C(O)CCCOc1ccc(Cl)cc1Cl | inactive | – |
| C#CCN1C(=O)COc2cc(F)c(N3C(=O)C4=C(CCCC4)C3=O)cc21 | inactive | – |
| CC1(C)C(C=C(Cl)Cl)C1C(=O)OC(C#N)c1ccc(F)c(Oc2ccccc2)c1 (stereo not given) | inactive | – |
| COc1nn(CSP(=S)(OC)OC)c(=O)s1 | inactive | – |
| CCS(=O)(=O)c1cccnc1S(=O)(=O)NC(=O)Nc1nc(OC)cc(OC)n1 | inactive | – |
| CN1CSC(=S)N(C)C1 | inactive | – |
| COC(=O)c1ccccc1S(=O)(=O)NC(=O)Nc1nc(C)nc(OC)n1 | inactive | – |
| N#CN | inactive | – |
| CNC(=O)CSP(=S)(OC)OC | inactive | – |
| CC(C)(C)C(O)/C(=C\c1ccc(Cl)cc1Cl)n1cncn1 (stereo not given) | inactive | – |
| CCC(C)(NC(=O)c1cc(Cl)c(C)c(Cl)c1)C(=O)CCl (stereo not given) | inactive | – |
